Inconclusive results are not listed. Activity calls are given as the source filed them. Calls come from the whole dose curve; as a rule, active = well fitted curve in the direction sought with a large enough effect; inconclusive = small, poorly fitted or top-dose-only effect, or another doubt; inactive = no such curve, though single readings can be large; an effect the other way counts as inactive or inconclusive.
How the values were obtained:
[1] = qHTS of pediatric cancer cell lines to identify multiple opportunities for drug repurposing: Primary screen for Saos-2 cells (AID 1347097); note: nearly all actives have a fitted effect of over 40% in size; note: potency is the fitted concentration of half-maximal effect
Summary of the method: (§1)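 Readout: CellTiter-Glo luminescence, 48 h treatment. Controls DMSO (neutral) and bortezomib 2.3 µM final (positive). Potency and efficacy taken from primary-screen concentration-response curves.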

[2] = qHTS of pediatric cancer cell lines to identify multiple opportunities for drug repurposing: Primary screen for LAN-5 cells (AID 1347100); note: potency is the fitted concentration of half-maximal effect
Summary of the method: (§2)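 Cells (500-1,000/well) in growth media were settled 5 h at 37 degrees C, then given compounds for 48 h. Viability was read as CellTiter-Glo luminescence. Primary runs used MIPE at 11 points (0.78 nM-46 µM) and NPC at 8 points (0.59 nM-46 µM); follow-ups used 11 points.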

[3] = qHTS of pediatric cancer cell lines to identify multiple opportunities for drug repurposing: Primary screen for MG 63 (6-TG R) cells (AID 1347105); note: nearly all actives have a fitted effect of over 50% in size; note: potency is the fitted concentration of half-maximal effect
Summary of the method: as §1

[4] = qHTS of pediatric cancer cell lines to identify multiple opportunities for drug repurposing: Primary screen for control Hh wild type fibroblast cells (AID 1347106);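 note: series mostly up to about 46 µM; a drop in luminescence marks cytotoxicity and a rise apparent proliferation; nearly all actives have a fitted effect of over 55% in size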
Summary of the method: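 Viability after 48 h compound treatment at 37C, 500-1,000 cells/well, read as ATP luminescence with CellTiter-Glo. Primary screens used 11-point (MIPE, 0.78 nM-46 µM) or 8-point (NPC, 0.59 nM-46 µM) final concentrations; follow-up screens used 11-point dilutions.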

[5] = qHTS of pediatric cancer cell lines to identify multiple opportunities for drug repurposing: Primary screen for Rh30 cells (AID 1347107); note: nearly all actives have a fitted effect of over 75% in size; note: potency is the fitted concentration of half-maximal effect
Summary of the method: as §2

[6] = qHTS of pediatric cancer cell lines to identify multiple opportunities for drug repurposing: Confirmatory screen for NB1643 cells (AID 1347109); note: potency is the fitted concentration of half-maximal effect; nearly all actives have a fitted effect of over 45% in size
Summary of the method: as §2

[7] = qHTS of pediatric cancer cell lines to identify multiple opportunities for drug repurposing: Confirmatory screen for A673 cells (AID 1347110);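 note: potency is the fitted concentration of half-maximal effect; cells exposed to compound for 48 h before the viability read; nearly all actives have a fitted effect of over 65% in size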
Summary of the method: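 Cells plated at 500-1,000/well were treated five hours later with multi-point dilutions up to 46 µM final. After two days, CellTiter-Glo was added and luminescence read.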

[8] = qHTS of pediatric cancer cell lines to identify multiple opportunities for drug repurposing: Confirmatory screen for SK-N-MC cells (AID 1347111);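 note: potency is the fitted concentration of half-maximal effect; cells exposed to compound for 48 h before the readout; nearly all actives have a fitted effect of over 70% in size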
Summary of the method: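 Metabolically active cells were quantified by ATP-dependent luminescence (CellTiter-Glo, 15 min at room temperature) following 48 h treatment. Cells had been plated at 500-1,000 per well and settled for 5 h beforehand.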

[9] = qHTS of pediatric cancer cell lines to identify multiple opportunities for drug repurposing: Confirmatory screen for BT-12 cells (AID 1347112); note: nearly all actives have a fitted effect of over 55% in size; note: potency is the fitted concentration of half-maximal effect
Summary of the method: as §2

[10] = qHTS of pediatric cancer cell lines to identify multiple opportunities for drug repurposing: Confirmatory screen for LAN-5 cells (AID 1347113); note: nearly all actives have a fitted effect of over 65% in size; note: potency is the fitted concentration of half-maximal effect
Summary of the method: as §2

[11] = qHTS of pediatric cancer cell lines to identify multiple opportunities for drug repurposing: Primary screen for NB-EBc1 cells (AID 1347095); note: potency is the fitted concentration of half-maximal effect
Summary of the method: as §1

[12] = qHTS of pediatric cancer cell lines to identify multiple opportunities for drug repurposing: Primary screen for SK-N-SH cells (AID 1347098); note: nearly all actives have a fitted effect of over 65% in size; note: potency is the fitted concentration of half-maximal effect
Summary of the method: (§3)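 Cells (500-1,000/well) rested 5 h, then received compounds for 48 h; metabolically active cells were measured by CellTiter-Glo luminescence. Final concentrations spanned up to 46 µM (MIPE, 11-point) or 0.59 nM-46 µM (NPC, 8-point) in primary screens, 11-point in follow-ups.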

[13] = qHTS of pediatric cancer cell lines to identify multiple opportunities for drug repurposing: Primary screen for BT-12 cells (AID 1347101); note: nearly all actives have a fitted effect of over 25% in size; note: potency is the fitted concentration of half-maximal effect
Summary of the method: as §3

[14] = qHTS of pediatric cancer cell lines to identify multiple opportunities for drug repurposing: Primary screen for Rh18 cells (AID 1347102); note: nearly all actives have a fitted effect of over 65% in size; note: potency is the fitted concentration of half-maximal effect
Summary of the method: as §2

[15] = qHTS of pediatric cancer cell lines to identify multiple opportunities for drug repurposing: Primary screen for OHS-50 cells (AID 1347103); note: nearly all actives have a fitted effect of over 40% in size; note: potency is the fitted concentration of half-maximal effect
Summary of the method: as §3

[16] = qHTS of pediatric cancer cell lines to identify multiple opportunities for drug repurposing: Primary screen for RD cells (AID 1347104); note: nearly all actives have a fitted effect of over 55% in size; note: potency is the fitted concentration of half-maximal effect
Summary of the method: as §1

[17] = qHTS of pediatric cancer cell lines to identify multiple opportunities for drug repurposing: Primary screen for Rh41 cells (AID 1347108); note: nearly all actives have a fitted effect of over 70% in size; note: potency is the fitted concentration of half-maximal effect
Summary of the method: as §1

[18] = qHTS of pediatric cancer cell lines to identify multiple opportunities for drug repurposing: Primary screen for U-2 OS cells (AID 1347096); note: nearly all actives have a fitted effect of over 50% in size
Summary of the method: as §2

[19] = qHTS of pediatric cancer cell lines to identify multiple opportunities for drug repurposing: Primary screen for NB1643 cells (AID 1347099); note: nearly all actives have a fitted effect of over 50% in size; note: potency is the fitted concentration of half-maximal effect
Summary of the method: as §1

Measured: Potency

COC(=O)C1C2CC3c4[nH]c5cc(OC)ccc5c4CCN3CC2CC(OC(=O)c2cc(OC)c(OC)c(OC)c2)C1OC (centres undefined)
inactive: [2] | [3] | [4] | [5]
active: [1] 18.7 µM | [6] 5.22 µM | [7] 3.29 µM | [8] 0.369 µM | [9] 2.61 µM | [10] 14.7 µM

O=C(NNC(=O)c1ccc(CNS(=O)(=O)c2ccc(F)c(Cl)c2)cc1)c1ccccc1
not listed: [6] | [7] | [8] | [9] | [10] | [18] | [19]
inactive: all other assays above

N#CC(=C(N)Sc1ccc(N)cc1)c1ccccc1C(F)(F)F
active: [12] 4.82 µM
inactive: [18] | [19] | [14] | [3]

C[C@H](NC(=O)C(C#N)=Cc1cccc(Br)n1)c1ccccc1
active: [11] 7.43 µM | [19] 16.6 µM | [2] 16.6 µM | [15] 19.3 µM | [16] 33.2 µM | [5] 23.5 µM | [17] 23.5 µM
inactive: [4]

Cc1cnc(NC(=O)Nc2cc(Br)c(C)cc2OC[C@@H]2CNCCO2)cn1
active: [11] 1.05 µM | [2] 1.87 µM | [15] 1.37 µM
inactive: [13] | [14] | [16] | [4] | [5] | [17]

CN(C)c1ccc2cc(C(=O)N[C@@H](CCCN=C(N)CCl)C(=O)NCc3ccccc3)ccc2c1
inactive: [4]
active: [11] 23.5 µM | [1] 14.8 µM | [12] 21.5 µM | [19] 14.8 µM | [2] 1.05 µM | [13] 24.3 µM | [14] 20.9 µM | [15] 4.85 µM | [16] 13.2 µM | [5] 4.69 µM

CN(CC(=O)N(Cc1ccc(C2CCCCC2)cc1)c1ccc(C(=O)O)c(O)c1)S(=O)(=O)c1c(F)c(F)c(F)c(F)c1F
active: [11] 26.4 µM | [1] 16.6 µM | [12] 21.5 µM | [19] 20.9 µM | [2] 23.5 µM | [16] 37.2 µM | [6] 26.1 µM
inactive: [4]

CC(=CC(=O)Nc1ccccc1C(=O)O)c1ccc2ccccc2c1
inactive: [18] | [13] | [14] | [3] | [5]

Cc1ccc(-n2[nH]c(C)c(N=Nc3cccc(-c4cccc(C(=O)O)c4)c3O)c2=O)cc1C
inactive: [4]
active: [11] 6.62 µM | [1] 13.3 µM | [15] 17.4 µM | [3] 21.1 µM | [17] 18.7 µM

Cc1cc(C(=O)NOCCO)c(Nc2ccc(I)cc2F)n(C)c1=O
inactive: [1] | [14] | [4] | [5] | [17]

C#C[C@]1(O)CC[C@@H]2[C@@H]3CCc4cc(O)ccc4[C@H]3CC[C@@]21C
inactive: [4]
active: [11] 13.2 µM | [1] 18.7 µM | [12] 24.1 µM | [19] 20.9 µM | [15] 30.6 µM | [16] 18.7 µM | [3] 23.5 µM | [17] 23.5 µM

C#Cc1cccc(Nc2ncnc3cc(OCCOC)c(OCCO)cc23)c1
inactive: [5]
active: [11] 5.26 µM | [1] 5.9 µM | [19] 1.87 µM | [2] 0.264 µM | [13] 13.7 µM | [15] 3.85 µM | [16] 1.66 µM | [17] 7.43 µM

C[C@]12CC[C@@H]3c4ccc(O)cc4CC[C@H]3[C@H]1CC[C@H]2O
active: [11] 9.35 µM | [1] 16.6 µM | [19] 4.18 µM | [2] 9.35 µM | [15] 24.3 µM | [16] 10.5 µM
inactive: [4]

CC(C=CC=C(C)C=CC1=C(C)CCCC1(C)C)=CC=CC=C(C)C=CC=C(C)C=CC1=C(C)CCCC1(C)C
inactive: [18] | [13] | [14] | [4]
active: [16] 29.6 µM

C=C1C(=O)O[C@H]2[C@@H]1CCC(C)=CCC[C@@]1(C)O[C@@H]21
active: [11] 5.26 µM | [1] 3.32 µM | [12] 24.1 µM | [19] 8.33 µM | [2] 7.43 µM | [13] 21.7 µM | [14] 23.5 µM | [15] 4.85 µM | [16] 18.7 µM | [3] 9.35 µM | [5] 18.7 µM | [17] 11.8 µM
inactive: [4]

c1ccc(CNc2nc(NCc3ccccc3)c3ccccc3n2)cc1
active: [11] 23.5 µM | [1] 18.7 µM | [12] 6.81 µM | [19] 18.7 µM | [2] 20.9 µM | [13] 24.3 µM | [15] 30.6 µM | [16] 16.6 µM | [5] 23.5 µM

CC(C)n1cnc2c(NCCc3ccc(O)cc3)nc(-c3csc4ccccc34)nc21
inactive: [18] | [4]
active: [1] 14.8 µM | [16] 11.8 µM | [3] 18.7 µM | [5] 18.7 µM | [17] 11.8 µM

CCNC(=O)c1cc2c(-c3cc(OCCN4CCCC4)c(Cl)cc3Cl)nc(N)nc2s1
active: [11] 0.935 µM | [1] 3.72 µM | [19] 2.64 µM | [14] 4.69 µM | [16] 1.48 µM | [3] 14.8 µM
inactive: [13] | [4] | [5]

CCOC(=O)C1=C(C)NC(=S)NC1c1cccc(O)c1 (centres undefined)
inactive: [19] | [14] | [4] | [5] | [9] | [10]
active: [11] 0.264 µM | [2] 0.187 µM | [13] 0.137 µM | [15] 0.0968 µM | [7] 11.7 µM | [8] 5.22 µM
